Assay results reported in the supplement of paper PMC6805474.

Experiments:
[1] = system: Schistosoma mansoni schistosomula (LE); assay: XTT viability relative to DMSO control; higher = more viable (less active); details: 72 h; 10 µM
Procedure: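 XTT/PMS was then added for a further 24 h (72 h total) and A450 was read. % viability = (sample - heat-killed control)/(DMSO control - heat-killed control) x 100, from duplicate wells in two independent experiments.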

[2] = system: Schistosoma mansoni schistosomula (NMRI); assay: phenotypic severity score (0-4); higher = more antischistosomal effect, active = 2 or more; details: 10 µM
[3] = system: Schistosoma mansoni schistosomula (Liberian); assay: drug effect (1 - score/DMSO control score) (fraction); higher = more antischistosomal effect, active = 0.5 or more; extreme values may be limits of the assay; details: 10 µM
Outline: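 Schistosomula of the Liberian strain of Schistosoma mansoni were mechanically transformed from cercariae, pre-incubated for at least 12 h, and placed at 50 per well in flat-bottom 96-well plates with Medium 199 containing 5% FCS. Compounds were tested in duplicate at 10 µM at 37 °C and 5% CO2, alongside wells holding 0.1% DMSO. Parasites were scored visually at 10× after 24, 48 and 72 h on a quarter-point scale running from 3 (normal) to 0 (dead). Drug effect came from the mean test-well score relative to the mean DMSO-well score, with negative values set to zero and plates accepted only when the DMSO wells averaged at least 2.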
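Throughout, for phenotypic severity score (0-4): visual microscopic scoring of shape, motility and density changes versus 0.5% DMSO solvent controls, one point per descriptor, degeneracy or death scored 4, mean of duplicate wells.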

SMILES | XTT viability [1] | phenotypic severity score ([2]; 24 h) | phenotypic severity score ([2]; 48 h) | phenotypic severity score ([2]; 72 h) | drug effect ([3]; 24 h) | drug effect ([3]; 48 h) | drug effect ([3]; 72 h)
CNc1cc(C)nc(C2CN(C(=O)c3n[nH]c4ccccc34)CCO2)c1 (configuration not stated) | 123% | 0 (inactive) | 0 (inactive) | 0 (inactive) | 0.158 (inactive) | 0.167 (inactive) | 0.125 (inactive)
CS(=O)(=O)c1ccccc1C(=O)N(Cc1ccccc1)c1ccccc1 | 106% | 0 (inactive) | 1 (inactive) | 0 (inactive) | 0.182 (inactive) | 0.4 (inactive) | 0.4 (inactive)
CCCn1nnc(NC(=O)COc2ccc(C3CCCCC3)cc2)n1 | 89.6% | 0 (inactive) | 0 (inactive) | 0 (inactive) | 0.136 (inactive) | 0.2 (inactive) | 0.182 (inactive)
CCOc1ccccc1C(=O)Nc1cccc(-c2nc3ncccn3c2C)c1 | 107% | 0 (inactive) | 0 (inactive) | 0 (inactive) | 0.0811 (inactive) | 0.389 (inactive) | 0.625 (active)
COc1ccc(-c2cnc3cnc(-c4cccc(OC(C)C)c4)cn23)cc1 | 39% | 2 (active) | 4 (active) | 4 (active) | 0.0455 (inactive) | < 0 (inactive) | 0.105 (inactive)
CC(C)C(C(=O)Nc1ccc(S(=O)(=O)N(C)C)cc1)c1ccc(Cl)cc1 (configuration not stated) | 29.5% | 2 (active) | 4 (active) | 4 (active) | 0.955 (active) | 0.85 (active) | 1 (active)
CNC(=O)C1Cc2ccccc2N1C(=O)Cc1ccc(F)cc1 (configuration not stated) | 84.2% | 0 (inactive) | 0 (inactive) | 0 (inactive) | 0.227 (inactive) | 0.2 (inactive) | 0.236 (inactive)
CN1CCN(CCCOc2ncc(Nc3ncc(-c4ccc(C(F)(F)F)c(F)c4)nc3C(N)=O)cn2)CC1 | 5.2% | 3 (active) | 3 (active) | 3 (active) | 1 (active) | 1 (active) | 1 (active)
c1csc(-c2cnc3sc(NCC4CCOCC4)nn23)c1 | 95.7% | 0 (inactive) | 0 (inactive) | 0 (inactive) | 0.182 (inactive) | 0.55 (active) | 0.345 (inactive)
CC(C)(C)CN1C(=O)C(c2ccccc2)(c2ccccc2)N=C1N | 88.6% | 0 (inactive) | 0 (inactive) | 0 (inactive) | 0.1 (inactive) | 0.135 (inactive) | 0.273 (inactive)
CC(C)(C)c1cnc(NC(=O)c2ccccc2O)s1 | 79.9% | 0 (inactive) | 1 (inactive) | 1 (inactive) | 1 (active) | 1 (active) | 1 (active)
O=C(c1[nH]nc2c1CCCC2)N1CCN(Cc2ccc3c(c2)OCO3)CC1 | 89.6% | 0 (inactive) | 0 (inactive) | 0 (inactive) | 0.0909 (inactive) | 0.25 (inactive) | 0.236 (inactive)
C[C@]1(O)C[C@@H](c2nc(-c3ccc4ccc(-c5ccccc5)nc4c3)c3c(N)nccn32)C1 | 64% | 0 (inactive) | 0 (inactive) | 0 (inactive) | 0.05 (inactive) | 0.027 (inactive) | 0.111 (inactive)
COc1cc(NC(=O)Cc2nn(C)c(=O)c3ccccc23)ccc1Cl | 104% | 0 (inactive) | 0 (inactive) | 0 (inactive) | 0.105 (inactive) | 0.111 (inactive) | 0.0625 (inactive)
Cc1ccc(NC(=O)c2cc(S(=O)(=O)NC(C)(C)C)ccc2C)nc1 | 90.2% | 0 (inactive) | 0 (inactive) | 0 (inactive) | 0.2 (inactive) | 0.222 (inactive) | 0.375 (inactive)
Nc1nccc2ccc(-c3ccc4nccn4c3)cc12 | 41.1% | 4 (active) | 4 (active) | 4 (active) | 0.568 (active) | 0.778 (active) | 0.75 (active)
Nc1ncc(-c2cn[nH]c2)cc1-c1nc2cc(Cl)cnc2[nH]1 | 94.4% | 0 (inactive) | 0 (inactive) | 0 (inactive) | < 0 (inactive) | < 0 (inactive) | 0.0556 (inactive)
O=C1Nc2ccc(Br)cc2C12NCCc1c2[nH]c2ccccc12 (configuration not stated) | 109% | 0 (inactive) | 0 (inactive) | 0 (inactive) | 0.05 (inactive) | 0.0811 (inactive) | 0.167 (inactive)
CC(Oc1cccc(Cl)c1)C(=O)Nc1ccc2oc(-c3ccncc3)nc2c1 (configuration not stated) | 109% | 1 (inactive) | 0 (inactive) | 0 (inactive) | 0.318 (inactive) | 0.45 (inactive) | 0.564 (active)
COc1ccc(-c2nnc3ccc(-c4cccc(C(C)C)c4)cn23)cc1OC | 14.7% | 0 (inactive) | 2 (active) | 0 (inactive) | 0.1 (inactive) | 0.167 (inactive) | 0.278 (inactive)
C[C@H]1COc2c(N3CCN(C)CC3)c(F)cc3c(=O)c(C(=O)O)cn1c23 | 67.9% | 0 (inactive) | 0 (inactive) | 0 (inactive) | 0.0455 (inactive) | 0.05 (inactive) | 0.0526 (inactive)

SMILES | XTT viability [1] | phenotypic severity score ([2]; 24 h) | phenotypic severity score ([2]; 48 h) | phenotypic severity score ([2]; 72 h) | drug effect ([3]; 24 h) | drug effect ([3]; 48 h) | drug effect ([3]; 72 h)
CC(C(=O)N1CCCC1)N1CCN(S(=O)(=O)c2ccc(C(C)(C)C)cc2)CC1 (configuration not stated) | 109% | 1 (inactive) | 0 (inactive) | 0 (inactive) | 0.05 (inactive) | 0.027 (inactive) | 0.0909 (inactive)
COC(=O)C1=C(C)NC(C)=C(C(=O)OC(C)C)C1c1cccc2nonc12 (configuration not stated) | 63.2% | 2 (active) | 0 (inactive) | 0 (inactive) | 0.15 (inactive) | 0.189 (inactive) | 0.111 (inactive)
O=C(CN1CCOCC1)Nc1ccc2ncnc(Nc3ccc(OCc4cccc(F)c4)c(Cl)c3)c2c1 | 125% | 0 (inactive) | 0 (inactive) | 0 (inactive) | 0.3 (inactive) | 0.25 (inactive) | 0.222 (inactive)
c1ccc(-c2[nH]c3ccccc3c2C(c2ccccn2)N2CCCC2)cc1 (configuration not stated) | -3.4% | 4 (active) | 4 (active) | 4 (active) | 1 (active) | 1 (active) | 1 (active)
CC(C)=CCC/C(C)=C\CNCCNC1C2CC3CC(C2)CC1C3 (configuration not stated) | 13.5% | 4 (active) | 4 (active) | 4 (active) | 1 (active) | 1 (active) | 1 (active)
Cc1cc(C)n2nc(C(=O)Nc3cc(C(F)(F)F)ccc3N3CCOCC3)nc2n1 | 73.3% | 0 (inactive) | 0 (inactive) | 0 (inactive) | 0.05 (inactive) | 0.135 (inactive) | 0.222 (inactive)
O=C(NC1CC1)c1ccc(N2CCC(Cc3ccccc3)CC2)nc1 | 91.1% | 0 (inactive) | 0 (inactive) | 0 (inactive) | 0.1 (inactive) | 0.0811 (inactive) | 0.167 (inactive)
COc1cc(C2=NCCN2)cc2cc(-c3ccc(C4=NCCN4)cc3)oc12 | 4.86% | 0 (inactive) | 0 (inactive) | 0 (inactive) | 0.1 (inactive) | 0.027 (inactive) | 0.0303 (inactive)
COc1cc(Br)cc2cc(C(=O)Nc3cccc(C(F)(F)F)c3)c(=O)oc12 | 90.6% | 0 (inactive) | 0 (inactive) | 0 (inactive) | 0.1 (inactive) | 0.0556 (inactive) | 0.0556 (inactive)
Cc1cccc(-c2nc(Nc3ccncn3)c3sccc3n2)n1 | 39.9% | 1 (inactive) | 3 (active) | 4 (active) | 0.405 (inactive) | 0.667 (active) | 0.75 (active)
O=C([C@@H](c1ccc(Cl)cc1)c1cccnc1)N1CCN(c2ccc(C(F)(F)F)cc2)CC1 | 46.8% | 0 (inactive) | 2 (active) | 4 (active) | 0.75 (active) | 0.722 (active) | 0.75 (active)
O[C@@H](c1cc(C(F)(F)F)nc2c(C(F)(F)F)cccc12)[C@H]1CCCCN1 | -0.139% | 4 (active) | 4 (active) | 4 (active) | 0.955 (active) | 1 (active) | 1 (active)
COc1ccc(C2=NN(C3CCCCCC3)C(=O)C2(C)C)cc1OCCCCOc1ccc(-c2nn[nH]n2)cc1 | 3.51% | 1 (inactive) | 0 (inactive) | 0 (inactive) | 0.182 (inactive) | 0.2 (inactive) | 0.127 (inactive)
COC(=O)c1c(NC(=O)c2c(F)c(F)c(F)c(F)c2F)sc2c1CCCCC2 | 0.615% | 2 (active) | 4 (active) | 4 (active) | 1 (active) | 1 (active) | 1 (active)
CCCCN(CCCC)c1c(C#N)cc(S(=O)(=O)Nc2ccccc2)cc1C#N | 40.5% | 0 (inactive) | 0 (inactive) | 0 (inactive) | 0.15 (inactive) | 0.135 (inactive) | 0.273 (inactive)
O=C(Nc1nnc(S)s1)c1cc(Br)ccc1Cl | 91.7% | 0 (inactive) | 0 (inactive) | 0 (inactive) | 0.05 (inactive) | 0.027 (inactive) | 0.0909 (inactive)
Cc1nn2c(O)c3c(nc2c1-c1ccc(F)cc1)CCCC3 | 113% | 0 (inactive) | 0 (inactive) | 0 (inactive) | 0.409 (inactive) | 0.45 (inactive) | 0.509 (active)
CC(C)C(NC(=O)Cc1cccc2ccccc12)C(=O)Nc1cccc(C#N)c1 (configuration not stated) | 68.8% | 0 (inactive) | 0 (inactive) | 0 (inactive) | 0.15 (inactive) | 0.222 (inactive) | 0.333 (inactive)
CCOC(=O)NC(=O)c1ccsc1NC(=O)c1nc2ccccc2s1 | 134% | 0 (inactive) | 0 (inactive) | 0 (inactive) | 0.0909 (inactive) | 0.2 (inactive) | 0.182 (inactive)
O=C(Nc1ccc(F)c(-c2nc3cc(-c4ccccc4)cnc3[nH]2)c1)N1CCCC1 | 111% | 0 (inactive) | 4 (active) | 4 (active) | 0.676 (active) | 0.667 (active) | 0.875 (active)
